These results are taken from PubChem BioAssay (NCATS).

Several values for one entry are separate records, joined by “and”; a condition that tells them apart may be missing. Equal values may be shown once. Records with an inconclusive call do not appear. Where a call stands in place of a potency, no number is given. Activity calls are given as the source filed them. Calls follow the shape of the dose curve; as a rule, active = well fitted cell-killing curve with a large enough effect; inconclusive = small, poorly fitted or top-dose-only effect; inactive = no such curve, though single readings can be large or run the other way.
Potency is read from the fitted curve at half-maximal effect.

The nature of this test: qHTS of pediatric cancer cell lines to identify multiple opportunities for drug repurposing: Primary screen for NB1643 cells (AID 1347099). Also: nearly all actives have a fitted effect of over 50% in size. The following applies: NB1643 neuroblastoma viability, CellTiter-Glo luminescence, 48 h; series mostly up to 46 µM. Summed up:
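Viability was measured as metabolically active cells after 48 hours of treatment, read by CellTiter-Glo luminescence. Compounds were tested at multiple final concentrations, giving concentration-response curves.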
For orientation: qHTS replaces the single test concentration by a dilution series.
Consider `NN=C(N)N`, for which the Potency entry was “inactive”.

On to `CN1CCN(C(=O)O[C@H]2c3nccnc3C(=O)N2c2ccc(Cl)cn2)CC1`, for which the Potency entry is “inactive”.

On to `CC1NCCOC1c1ccccc1` (stereo unspecified), for which the Potency entry is “inactive”.

For `CC(C)=CC1C(C(=O)OCc2cccc(Oc3ccccc3)c2)C1(C)C` (stereo unspecified), the Potency result is “inactive”.

On to `NCCc1cc(O)c(O)cc1O`, for which the Potency result was “inactive”.

Regarding `CCN(CC)C(=O)N[C@@H]1C=C2c3cccc4[nH]cc(c34)C[C@@H]2N(C)C1`, the Potency entry is “inactive”.

Turning to `CCCC(C)(COC(N)=O)COC(=O)NC(C)C` (stereo unspecified), the Potency entry was “inactive”.

For the molecule `O=[N+]([O-])c1cc([As](=O)(O)O)ccc1O`, the Potency entry is “inactive”.

Consider `COc1ccc(C(=O)c2c(C)n(CCN3CCOCC3)c3ccccc23)cc1`, for which the Potency result is “inactive”.

Take `CCC(C(N)=O)N1CCCC1=O` (stereo unspecified): the Potency entry was “inactive”.

On to `C=C1CC[C@@]2(O)[C@H]3Cc4ccc(O)c5c4[C@@]2(CCN3CC2CC2)[C@H]1O5`, for which the Potency result was “inactive”.

With `Nc1ccncc1`, the Potency result is “inactive”.

Turning to `CC(C)NCC(O)c1ccccc1Cl` (stereo unspecified), the Potency entry is “inactive”.

In the case of `CCCN1CCC[C@@H]2Cc3nc(N)ncc3C[C@H]21`, the Potency result is “inactive”.

Take `N[C@@H](Cc1ccc(N(CCCl)CCCl)cc1)C(=O)O`: the Potency was 9.44 µM (active) and 16.6 µM (active).

As to `CCCN1CCC[C@@H]2Cc3[nH]ncc3C[C@H]21`, the Potency entry was “inactive”.

Turning to `CC(=O)[C@H]1CC[C@H]2[C@@H]3CC[C@H]4C[C@](C)(O)CC[C@]4(C)[C@H]3CC[C@]12C`, the Potency result was “inactive”.

As for `Oc1cc(Cl)ccc1Oc1ccc(Cl)cc1Cl`, the Potency was 35.1 µM (active).

For `N[C@@H](Cc1ccc(Oc2cc(I)c(O)c(I)c2)c(I)c1)C(=O)O`, the Potency result is “inactive”.

Take `Clc1cccc(N2CCNCC2)c1`: the Potency result is “inactive”.

For `C#CCN(C)[C@H](C)Cc1ccccc1`, the Potency entry is “inactive”.

With `CC(C)(C)NCC(O)c1cc(Cl)c(N)c(Cl)c1` (stereo unspecified), the Potency entry is “inactive”.

Consider `CC[C@@H](CO)NC(=O)[C@@H]1C=C2c3cccc4[nH]cc(c34)C[C@H]2N(C)C1`, for which the Potency entry is “inactive”.

As for `NP(N)(=O)NC(=O)c1ccc(F)cc1`, the Potency result was “inactive”.

On to `CCN(CC)CCOC(=O)C(O)(c1ccccc1)c1ccccc1`, for which the Potency entry is “inactive”.

For the molecule `Cc1cccc(C)c1NC(=O)CN1CCCC1=O`, the Potency result is “inactive”.

Turning to `CN1C(=S)CN=C(c2ccccc2)c2cc(Cl)ccc21`, the Potency result was “inactive”.

As for `N[C@@H]1C[C@H]1c1ccccc1`, the Potency entry is “inactive”.

Consider `CC[N+](CC)(CC)CC`, for which the Potency result was “inactive”.

With `Fc1ccc(C(OCCN2CCN(CCCc3ccccc3)CC2)c2ccc(F)cc2)cc1`, the Potency was 13.2 µM (active).

Turning to `CCCC1CCCCN1` (stereo unspecified), the Potency entry is “inactive”.

As for `C#CCOC(C(=O)OCCN(C)C)(c1ccccc1)c1ccccc1`, the Potency entry is “inactive”.

On to `CN(C)CCc1ccc(O)cc1`, for which the Potency result is “inactive”.

In the case of `CCN(C(C)=O)c1cccc(-c2ccnc3c(C#N)cnn23)c1`, the Potency entry is “inactive”.

For `CC(=O)Nc1cc([As](=O)(O)O)ccc1O`, the Potency result is “inactive”.

Regarding `NCC1(CC(=O)O)CCCCC1`, the Potency result was “inactive”.
